Results filed as inconclusive are left out. Entries that show only a call come without a potency. Unmarked numbers belong to inactive results. Calls of active or inactive are those of the source. Calls come from the whole dose curve; as a rule, active = well fitted curve in the direction sought with a large enough effect in the repeat runs; inconclusive = weak or mixed curves; inactive = no such curve, though single readings can be large; an effect the other way counts as inactive or inconclusive.
Legend:
[1] = A CellTox Green Cytotoxicity Assay to monitor cytotoxicity in HEK293 cells - 40 hour (AID 1224871); note: nearly all actives have a fitted effect of over 45% in size
Method in brief: (§1)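 Fluorescence from a DNA-binding dye excluded by viable cells was measured repeatedly in the same HEK293 wells (600 cells/well) during continuous compound exposure at 37 C. Each assay gives one read point: 0, 8, 16, 24, 32 or 40 h.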

[2] = qHTS RealTime-Glo MT Cell Viability Assay in HEK293 cells - 16 hour (AID 1224872); note: top concentration of the series differs between compounds; nearly all actives have a fitted effect of over 50% in size
Method in brief: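 Viability tracked continuously by luminescence as live cells reduce a prosubstrate for NanoLuc; HEK293 cells preincubated 5 h, compound-treated at 37 C, and read at 0, 8, 16, 24, 32 and 40 h.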

[3] = qHTS RealTime-Glo MT Cell Viability Assay in HepG2 cells - 8 hour (AID 1224873); note: nearly all actives have a fitted effect of over 55% in size
Method in brief: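 HepG2 cells (600/well) mixed with RealTime-Glo MT reagent, settled 5 h at 37 C/5% CO2 before compound addition. Nonlytic NanoLuc luminescence from viable-cell prosubstrate reduction read repeatedly during 40 h treatment at 37 C.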

[4] = qHTS RealTime-Glo MT Cell Viability Assay in HEK293 cells - 40 hour (AID 1224874); details: RealTime-Glo luminescence; max response: hits give low values; note: nearly all actives have a fitted effect of over 50% in size
Method in brief: (§2)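 Luminescence, which tracks viable cell number through reduction of the prosubstrate to a NanoLuc substrate, was read over continuous 37 C culture. Cells (600/well) were premixed with reagent and rested 5 h before 23 nL of compound in DMSO was pinned.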

[5] = A CellTox Green Cytotoxicity Assay to monitor cytotoxicity in HEK293 cells - 24 hour (AID 1224875); note: series mostly up to about 77 µM; nearly all actives have a fitted effect of over 45% in size
Method in brief: as §1

[6] = A CellTox Green Cytotoxicity Assay to monitor cytotoxicity in HepG2 cells - 16 hour (AID 1224876); note: nearly all actives have a fitted effect of over 45% in size
Method in brief: (§3)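 Real-time cytotoxicity: fluorescence of a cell-impermeant cyanine dye binding DNA of dead HepG2 cells, measured repeatedly (0–40 h) during compound exposure at 37 C. Cells seeded 600/well with reagent, dosed after 5 h.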

[7] = qHTS RealTime-Glo MT Cell Viability Assay in HepG2 cells - 32 hour (AID 1224877); note: nearly all actives have a fitted effect of over 55% in size
Method in brief: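 Viability was tracked continuously by NanoLuc luminescence from prosubstrate reduced by living HepG2 cells, at successive time points over 40 h of compound exposure. Cells with reagent were preincubated 5 h at 37 °C before compound addition.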

[8] = A CellTox Green Cytotoxicity Assay to monitor cytotoxicity in HepG2 cells - 24 hour (AID 1224878); note: nearly all actives have a fitted effect of over 45% in size
Method in brief: as §3

[9] = A CellTox Green Cytotoxicity Assay to monitor cytotoxicity in HepG2 cells - 40 hour (AID 1224879); note: nearly all actives have a fitted effect of over 40% in size
Method in brief: as §3

[10] = qHTS RealTime-Glo MT Cell Viability Assay in HEK293 cells - 0 hour (AID 1224880); note: nearly all actives have a fitted effect of over 45% in size; note: potency is the fitted concentration of half-maximal effect; for activity change, negative = cytotoxicity: top concentration of the series differs between compounds
Method in brief: as §2

SMILES	Potency [1]	Potency [2]	Potency [3]	max response [4] [%]	Potency [5]	Potency [6]	Potency [7]	Potency [8]	Potency [9]	Potency [10]	cytotoxicity increase [1]	activity change, negative = cytotoxicity [2]	viability change, negative = cytotoxic [3]	activity change [5]	cytotoxicity increase [6]	activity change, negative = cytotoxic [7]	cytotoxicity [8]	cytotoxicity increase [9]	activity change, negative = cytotoxicity [10]
CN(C)CCN(Cc1ccccc1)c1ccccn1	inactive	inactive	inactive	-27.7	inactive	inactive	inactive	inactive	inactive	inactive	–	–	–	–	–	–	–	–	–
OCCNCc1ccccc1	inactive	inactive	inactive	-10.3	inactive	inactive	inactive	inactive	inactive	inactive	–	–	–	–	–	–	–	–	–
c1cc(CCCc2ccncc2)ccn1	inactive	inactive	inactive	-17.4	inactive	inactive	inactive	inactive	inactive	inactive	–	–	–	–	–	–	–	–	–
COC(C)OC	inactive	inactive	inactive	5.31	inactive	inactive	inactive	inactive	inactive	inactive	–	–	–	–	–	–	–	–	–
CC(COCCO)OCCO (stereo not given)	inactive	inactive	inactive	4.24	inactive	inactive	inactive	inactive	inactive	inactive	–	–	–	–	–	–	–	–	–
CC(=O)NO	inactive	inactive	inactive	2.23	inactive	inactive	inactive	inactive	inactive	inactive	–	–	–	–	–	–	–	–	–
CCCCC1=NC2(CCCC2)C(=O)N1Cc1ccc(-c2ccccc2-c2nn[nH]n2)cc1	inactive	inactive	inactive	-1.18	inactive	inactive	inactive	inactive	inactive	inactive	–	–	–	–	–	–	–	–	–
CC(C)(C)OCC1CO1 (stereo not given)	inactive	inactive	inactive	-2.11	inactive	inactive	inactive	inactive	inactive	inactive	–	–	–	–	–	–	–	–	–
CC(C)O.CC(C)O.CCOC(=O)/C=C(\C)O.CCOC(=O)/C=C(\C)O.[Ti]	inactive	inactive	inactive	-0.8	inactive	inactive	inactive	inactive	inactive	inactive	–	–	–	–	–	–	–	–	–
CN1CCN(C(c2ccccc2)c2ccccc2)CC1	inactive	inactive	inactive	-1.32	inactive	inactive	inactive	inactive	inactive	inactive	–	–	–	–	–	–	–	–	–
COc1ccc(C)cc1[N+](=O)[O-]	inactive	inactive	inactive	-4.46	inactive	inactive	inactive	inactive	inactive	inactive	–	–	–	–	–	–	–	–	–
CCN(CC)CCNC(=O)c1cc(Br)c(N)cc1OC	inactive	inactive	inactive	10.1	inactive	inactive	inactive	inactive	inactive	inactive	–	–	–	–	–	–	–	–	–
OC[C@H]1O[C@@H](OCCc2ccc(O)cc2)[C@H](O)[C@@H](O)[C@@H]1O	inactive	inactive	inactive	7.46	inactive	inactive	inactive	inactive	inactive	inactive	–	–	–	–	–	–	–	–	–
NCC(=O)O	–	–	–	8.51	–	–	–	–	–	–	1.17% [at 15.8 µM]	4.48% [at 15.8 µM]	8.37% [at 15.8 µM]	-2.36% [at 15.8 µM, hits give high values]	8.58% [at 15.8 µM]	0.863% [at 15.8 µM]	7.92% [at 15.8 µM]	1.98% [at 15.8 µM]	-1.51% [at 15.8 µM]
C[C@@H]1C[C@H]2[C@@H]3CCC4=CC(=O)C=C[C@]4(C)[C@@]3(F)[C@@H](O)C[C@]2(C)[C@@]1(O)C(=O)COC(=O)c1ccncc1	inactive	inactive	inactive	-17.8	inactive	inactive	inactive	inactive	inactive	3.01 µM (active)	–	–	–	–	–	–	–	–	–
CCOC(=O)C(O)c1ccccc1 (stereo not given)	inactive	inactive	inactive	4.49	inactive	inactive	inactive	inactive	inactive	inactive	–	–	–	–	–	–	–	–	–
CCCCCCCCCCCC(=O)OC[C@@H](O)[C@H]1OC[C@H](OCCO)[C@H]1OCCO	inactive	inactive	inactive	-0.559	inactive	inactive	inactive	inactive	inactive	inactive	–	–	–	–	–	–	–	–	–
CCCCC(=O)OCC(=O)[C@H]1[C@H](C)C[C@H]2[C@@H]3C[C@H](F)C4=CC(=O)C=C[C@]4(C)[C@@]3(F)[C@@H](O)C[C@@]21C	inactive	inactive	inactive	-15.1	inactive	inactive	inactive	inactive	inactive	4.77 µM (active)	–	–	–	–	–	–	–	–	–
Nc1ccc([N+](=O)[O-])c(C(F)(F)F)c1	inactive	inactive	inactive	-6.2	inactive	inactive	inactive	inactive	inactive	inactive	–	–	–	–	–	–	–	–	–
CCCCCCCCO[C@@H]1O[C@H](CO)[C@@H](O)[C@H](O)[C@H]1O	inactive	inactive	inactive	4.48	inactive	inactive	inactive	inactive	inactive	inactive	–	–	–	–	–	–	–	–	–

— PubChem BioAssay (Tox21)
